Reference: publication PMC12670160, “A drug-repurposing screen of FDA- and EMA-approved drugs identifies two NF-κB inhibitors active against eumycetoma” (Journal of Antimicrobial Chemotherapy, 2025)
Structures can show the parent of a compound that is named as a salt. Where two headings read alike, the source gives them in different places. The whole screen tested about 5,300 compounds, of which about 130 (2.5%) showed an effect of 50% or more. For the sample, strong results were picked, then their nearest neighbours and some compounds at random.

System: M. mycetomatis strain mm55
Details: 96 h, 2 µM

Row | Structure (SMILES) | % viability (m. mycetomatis hyphae) [%] | % viability (primary screen, metabolic activity vs growth control, inhibitor) [%]
1 | Cc1ncc(OC[C@@]2(c3cccc(F)c3)C[C@H]2C(=O)Nc2ccc(F)cn2)c(C)n1 [ONC0001232, lemborexant] | 126.3 | –
2 | COC(=O)C1=C(C)NC(C)=C(C(=O)OCCCN2CCC(c3ccccc3)(c3ccccc3)CC2)[C@@H]1c1cccc([N+](=O)[O-])c1 [ONC0000198, dexniguldipine] | 76.6 | –
3 | C=CCN1CC[C@@]2(C)c3cc(O)ccc3C[C@H]1[C@H]2C [ONC0000854, skf10047] | 56.88 | –
4 | Cc1ccc2c(c1)[C@]13CCCC[C@@H]1[C@H](C2)N(C)CC3 [ONC0001964, dimemorfan] | 96.79 | –
5 | CC(C)(O)[C@H]1[C@@H]2OC(=O)[C@@H]1[C@]1(O)C[C@H]3O[C@]34C(=O)O[C@H]2[C@]14C [ONC0002779, picrotin] | 109.3 | –
6 | Clc1ccc(CO/N=C(\Cn2ccnc2)c2ccc(Cl)cc2Cl)c(Cl)c1 [Oxiconazole nitrate] | 0.8852 | –
7 | C[C@]12CC[C@H](O)C[C@@H]1CC[C@@H]1[C@H]2CC[C@]2(C)C(=O)CC[C@@H]12 [ONC0005247, epiandrosterone 3androsterone] | 106.6 | –
8 | c1ccc(CC(c2ccccc2)N2CCCCC2)cc1 (stereo not shown) [ONC0000060, 112diphenylethylpiperidine] | 45.07 | –
9 | O=C1C=C2C=C[C@@H]3C[C@@]2(O1)[C@H]1CCCCN31 [ONC0004197, securinine] | 79.41 | –
10 | OCC(O)[C@H]1O[C@@H]2O[C@H](C(Cl)(Cl)Cl)O[C@@H]2[C@H]1O (stereo partly shown) [ONC0004285, chloralose] | 88.6 | –
11 | Oc1ccc2c3c1O[C@H]1c4[nH]c5c(c4C[C@@]4(O)[C@@H](C2)N(CC2CC2)CC[C@]314)C[C@@]1(O)[C@H]2Cc3ccc(O)c4c3[C@@]1(CCN2CC1CC1)[C@H]5O4 [ONC0002653, norbinaltorphiminedihydrochloride] | 66 | –
12 | CC(=O)[C@H]1CC[C@H]2[C@@H]3CC[C@@H]4C[C@H](O)CC[C@]4(C)[C@H]3CC[C@]12C [ONC0001671, allopregnanolone] | 102.1 | –
13 | CC(C)CC(N)C1(c2ccc(Cl)cc2)CCC1 (stereo not shown) [ONC0002665, bts54505] | 62.54 | –
14 | CC(=O)O[C@H]1CC[C@@]2(C)C(=CC(=O)[C@@H]3[C@@H]2CC[C@]2(C)C(=O)CC[C@@H]32)C1 [ONC0002730, 7oxodehydroepiandrosterone acetate] | 95.04 | –
15 | O=C(Nc1ccccc1F)N[C@H]1N=C(c2ccccc2)c2ccccc2NC1=O [ONC0000966, rsv604] | 70.36 | –
16 | C=C(C)[C@@H]1[C@H]2OC(=O)[C@H]1[C@]1(O)C[C@H]3O[C@]34C(=O)O[C@H]2[C@]14C [ONC0004797, picrotoxinin] | 48.22 | –
17 | CN(C)CCNc1nc2cc(O)ccc2c2c1C(=O)c1ccccc1-2 [ONC0002255, tas103 dihydrochloride] | 114.4 | –
18 | OCC(Br)(Br)Br [ONC0003374, 222tribromoethanol] | 70.94 | –
19 | OC1(c2ccc(Cl)cc2)c2ccccc2C2=NCCN21 (stereo not shown) [ONC0005297, mazindol] | 110.5 | –
20 | Cc1[nH]c2ccc(O)cc2c1CCN [ONC0000021, 2methyl5hydroxytryptamine] | 80.31 | –

Row | Structure (SMILES) | % viability (m. mycetomatis hyphae) [%] | % viability (primary screen, metabolic activity vs growth control, inhibitor) [%]
21 | COc1ccc(C(=O)c2c(C)n(CCN3CCOCC3)c3cc(I)ccc23)cc1 [ONC0003455, am630 iodopravadoline] | 49.32 | –
22 | Ic1cncc(OC[C@@H]2CCN2)c1 [ONC0001838, 5iodoa85380] | 120.9 | –
23 | Cc1ccccc1-n1c(CF)nc2ccc(N)cc2c1=O [ONC0003405, afloqualone] | 71.52 | –
24 | CC(=O)O[C@H]1CC[C@@]2(C)C(=CCC3C2CC[C@]2(C)C(=O)CCC32)C1 (stereo partly shown) [ONC0003269, prasterone acetate] | 44.2 | –
25 | O=C(C[S+]([O-])C(c1ccccc1)c1ccccc1)NO (stereo not shown) [ONC0001184, adrafinil] | 106.5 | –
26 | Oc1ccc2c3c1O[C@H]1[C@@H](O)CC[C@@]4(O)[C@@H](C2)N(CC2CCC2)CC[C@]314 [ONC0002017, nalbuphinehcl] | 86.82 | –
27 | Cc1cccc(C)c1N=C1NCCCS1 [ONC0000628, xylazine] | 103.4 | –
28 | COc1ccsc1CNCC[C@@]1(c2ccccn2)CCOC2(CCCC2)C1 [ONC0001391, oliceridine hydrochloride] | 102.3 | –
29 | CC(=O)NCCCOc1ccc(C(=O)N2CCC(N3C(=O)CCc4ccccc43)CC2)cc1 [ONC0002419, fuscoside] | 92.96 | –
30 | COc1ccc(C(=O)c2c(C)n(CCN3CCOCC3)c3ccccc23)cc1 [ONC0001936, pravadoline] | 72.97 | –
31 | O=C1NC(=S)NC(=O)C1C(=O)Nc1ccccc1 [ONC0002959, merbarone] | 104.2 | –
32 | CN(C(=O)/C=C/c1ccoc1)[C@@H]1CC[C@@]2(O)[C@H]3Cc4ccc(O)c5c4[C@@]2(CCN3CC2CC2)[C@H]1O5 [ONC0001145, nalfurafine hydrochloride] | 84.21 | –
33 | COC(=O)/C=C/C(=O)N[C@@H]1CC[C@@]2(O)[C@H]3Cc4ccc(O)c5c4[C@@]2(CCN3CC2CC2)[C@H]1O5 [ONC0001459, betafunaltrexamine] | 48.02 | –
34 | COc1cc2cc(c1Cl)N(C)C(=O)C[C@H](OC(=O)C(C)C)[C@]1(C)O[C@H]1[C@H](C)[C@@H]1C[C@@](O)(NC(=O)O1)[C@H](OC)/C=C/C=C(\C)C2 [ONC0000769, ansamitocin p3] | 44.45 | –
35 | COC(=O)CC[C@@H]1N=C(c2ccccn2)c2cc(Br)ccc2-n2c(C)cnc21 [ONC0001123, remimazolam benzenesulfonate] | 82.85 | –
36 | Oc1ccc2c3c1O[C@H]1c4oc5ccccc5c4C[C@@]4(O)[C@@H](C2)N(CC2CC2)CC[C@]314 [ONC0001439, naltriben] | 49.95 | –
37 | NC(=S)N/N=C/c1coc2ccccc2c1=O [ONC0001578, fpa124] | 55.38 | –
38 | O=C(O)Cc1cccnc1C(=O)O [ONC0001551, homoquinolinicacid] | 85.08 | –
39 | C[C@@H](N)C(=O)N[C@@H](CO)C(=O)N[C@H](C(=O)N[C@H](C(=O)N[C@H](C(=O)N[C@@H](CC(N)=O)C(=O)N[C@@H](Cc1ccc(O)cc1)C(=O)N[C@H](C(N)=O)[C@@H](C)O)[C@@H](C)O)[C@@H](C)O)[C@@H](C)O [ONC0001968, dapta] | – | 96.08
40 | Oc1ccc2c3c1O[C@H]1c4[nH]c5ccccc5c4C[C@@]4(O)[C@@H](C2)N(CC2CC2)CC[C@]314 [ONC0001519, naltrindole] | 93.26 | –
